{
  "source": "the supplement of paper PMC8728848",
  "experiment_in_all_cases": "glycan array binding signal (z-score within array); higher = stronger binding",
  "key": {"[1]": {"system": "Neu5Ac(a2-6)Gal(b1-4)GlcNAc6S", "settings": "glycan notation: IUPAC condensed, linker removed", "in_short": "(§1)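 From the Consortium for Functional Glycomics database, 3228 arrays were curated, keeping only those whose protein sequence was available. Binding is given as a within-array Z-score averaged across arrays sharing a protein sequence and across linkers. Negative Z-scores can be read as non-binding.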"}, "Neu5Ac(a2-6)Gal": {"system": "Neu5Ac(a2-6)Gal", "settings": "glycan notation: IUPAC condensed, linker removed", "in_short": "as §1"}, "[2]": {"system": "Neu5Ac(a2-6)Gal(b1-4)GlcNAc(b1-3)Gal(b1-4)[Fuc(a1-3)]GlcNAc(b1-3)Gal(b1-4)[Fuc(a1-3)]GlcNAc", "settings": "glycan notation: IUPAC condensed, linker removed", "in_short": "as §1"}, "[3]": {"system": "Neu5Ac(a2-6)Gal(b1-4)GlcNAc", "settings": "glycan notation: IUPAC condensed, linker removed", "in_short": "as §1"}, "[4]": {"system": "Neu5Ac(a2-8)Neu5Ac(a2-3)Gal(b1-3)GalNAc(b1-4)[Neu5Ac(a2-3)]Gal(b1-4)Glc", "settings": "glycan notation: IUPAC condensed, linker removed; mutation: R125K", "in_short": "as §1"}, "[5]": {"system": "Neu5Ac(a2-8)Neu5Ac(a2-3)Gal(b1-4)GlcNAc", "settings": "glycan notation: IUPAC condensed, linker removed; mutation: R125K", "in_short": "as §1"}, "[6]": {"system": "Neu5Ac(a2-6)Gal(b1-4)GlcNAc(b1-6)[Gal(b1-3)]GalNAc", "settings": "glycan notation: IUPAC condensed, linker removed", "in_short": "as §1"}, "[7]": {"system": "Neu5Ac(a2-8)Neu5Ac(a2-3)[GalNAc(b1-4)]Gal(b1-4)Glc", "settings": "glycan notation: IUPAC condensed, linker removed", "in_short": "as §1"}, "[8]": {"system": "Neu5Ac(a2-6)Gal(b1-4)GlcNAc(b1-2)[Neu5Ac(a2-6)Gal(b1-4)GlcNAc(b1-4)]Man(a1-3)[GlcNAc(b1-4)][Neu5Ac(a2-6)Gal(b1-4)GlcNAc(b1-4)Man(a1-6)]Man(b1-4)GlcNAc(b1-4)GlcNAc", "settings": "glycan notation: IUPAC condensed, linker removed", "in_short": "as §1"}, "[9]": {"system": "Neu5Ac(a2-6)Gal(b1-4)GlcNAc(b1-3)Gal(b1-4)GlcNAc(b1-3)Gal(b1-4)GlcNAc(b1-2)Man(a1-3)[Neu5Ac(a2-6)Gal(b1-4)GlcNAc(b1-3)Gal(b1-4)GlcNAc(b1-3)Gal(b1-4)GlcNAc(b1-2)Man(a1-6)]GalNAc", "settings": "glycan notation: IUPAC condensed, linker removed", "in_short": "as §1"}, "[10]": {"system": "Neu5Ac(a2-6)Gal(b1-4)GlcNAc(b1-3)Gal(b1-4)GlcNAc(b1-3)[Neu5Ac(a2-6)Gal(b1-4)GlcNAc(b1-3)Gal(b1-4)GlcNAc(b1-6)]GalNAc", "settings": "glycan notation: IUPAC condensed, linker removed", "in_short": "as §1"}, "[11]": {"system": "Neu5Ac(a2-6)GalNAc(b1-4)GlcNAc6S", "settings": "glycan notation: IUPAC condensed, linker removed", "in_short": "as §1"}, "[12]": {"system": "Neu5Ac(a2-6)Gal(b1-4)GlcNAc(b1-3)Gal(b1-4)GlcNAc", "settings": "glycan notation: IUPAC condensed, linker removed", "in_short": "as §1"}, "[13]": {"system": "Neu5Ac(a2-8)Neu5Ac(a2-8)Neu5Ac(a2-3)Gal(b1-4)Glc", "settings": "glycan notation: IUPAC condensed, linker removed", "in_short": "as §1"}, "[14]": {"system": "Neu5Ac(a2-6)GlcNAc(b1-4)GlcNAc", "settings": "glycan notation: IUPAC condensed, linker removed", "in_short": "as §1"}, "Neu5Ac(a2-6)Gal(b1-4)Glc": {"system": "Neu5Ac(a2-6)Gal(b1-4)Glc", "settings": "glycan notation: IUPAC condensed, linker removed", "in_short": "as §1"}, "[15]": {"system": "Neu5Ac(a2-6)Gal(b1-4)GlcNAc(b1-3)Gal(b1-3)GlcNAc", "settings": "glycan notation: IUPAC condensed, linker removed", "in_short": "as §1"}, "Neu5Ac(a2-6)GalNAc": {"system": "Neu5Ac(a2-6)GalNAc", "settings": "glycan notation: IUPAC condensed, linker removed", "in_short": "as §1"}, "[16]": {"system": "Neu5Ac(a2-8)Neu5Ac(a2-3)Gal(b1-4)Glc", "settings": "glycan notation: IUPAC condensed, linker removed", "in_short": "as §1"}, "[17]": {"system": "Neu5Ac(a2-8)Neu5Ac(a2-8)Neu5Ac(a2-3)[GalNAc(b1-4)]Gal(b1-4)Glc", "settings": "glycan notation: IUPAC condensed, linker removed", "in_short": "as §1"}},
  "note": "The full list was thinned out, with the strongest signals kept by preference.",
  "data": [
    {"substance": "PILRa (Mus musculus), Q2YSF3", "values": [
      {"measurement": "glycan array binding signal (z-score)", "setting": "[1]", "result": 1.51},
      {"measurement": "glycan array binding signal (z-score)", "setting": "Neu5Ac(a2-6)Gal", "result": 2.04}
    ]},
    {"substance": "Siglec-8 (Homo sapiens), Q9NYZ4", "values": [
      {"measurement": "glycan array binding signal (z-score)", "setting": "[2]", "result": 0.008},
      {"measurement": "glycan array binding signal (z-score)", "setting": "[3]; mutation: R125K", "result": -0.306},
      {"measurement": "glycan array binding signal (z-score)", "setting": "[4]", "result": -0.164},
      {"measurement": "glycan array binding signal (z-score)", "setting": "[5]", "result": -0.473}
    ]},
    {"substance": "Avaren (Actinomycete K97)", "values": [
      {"measurement": "glycan array binding signal (z-score)", "setting": "[6]", "result": -0.134},
      {"measurement": "glycan array binding signal (z-score)", "setting": "[1]", "result": -0.14},
      {"measurement": "glycan array binding signal (z-score)", "setting": "[7]", "result": -0.117}
    ]},
    {"substance": "MpAFP RI GFP (Marinomonas primoryensis)", "values": [
      {"measurement": "glycan array binding signal (z-score)", "setting": "[8]", "result": 0.092},
      {"measurement": "glycan array binding signal (z-score)", "setting": "[9]", "result": 3.43},
      {"measurement": "glycan array binding signal (z-score)", "setting": "[10]", "result": 1.36},
      {"measurement": "glycan array binding signal (z-score)", "setting": "[11]", "result": -0.16}
    ]},
    {"substance": "Aggrecan (Rattus norvegicus), NP_071526", "values": [
      {"measurement": "glycan array binding signal (z-score)", "setting": "[12]", "result": -0.113}
    ]},
    {"substance": "CHI3L1 (Homo sapiens), P36222", "values": [
      {"measurement": "glycan array binding signal (z-score)", "setting": "[12]", "result": -0.105},
      {"measurement": "glycan array binding signal (z-score)", "setting": "[1]", "result": -0.139},
      {"measurement": "glycan array binding signal (z-score)", "setting": "[11]", "result": -0.113},
      {"measurement": "glycan array binding signal (z-score)", "setting": "[13]", "result": -0.11}
    ]},
    {"substance": "HARE (Homo sapiens), Q8WWQ8", "values": [
      {"measurement": "glycan array binding signal (z-score)", "setting": "[12]", "result": -0.057},
      {"measurement": "glycan array binding signal (z-score)", "setting": "Neu5Ac(a2-6)Gal", "result": -0.26}
    ]},
    {"substance": "PILRb (Mus musculus), Q2YSF2", "values": [
      {"measurement": "glycan array binding signal (z-score)", "setting": "[3]", "result": -0.349},
      {"measurement": "glycan array binding signal (z-score)", "setting": "[14]", "result": -0.085},
      {"measurement": "glycan array binding signal (z-score)", "setting": "[13]", "result": -0.167}
    ]},
    {"substance": "C3b (Homo sapiens), P01024", "values": [
      {"measurement": "glycan array binding signal (z-score)", "setting": "[1]", "result": 0.107},
      {"measurement": "glycan array binding signal (z-score)", "setting": "Neu5Ac(a2-6)Gal(b1-4)Glc", "result": -0.687}
    ]},
    {"substance": "Neurocan (Homo sapiens), O14594", "values": [
      {"measurement": "glycan array binding signal (z-score)", "setting": "[15]", "result": 0.267},
      {"measurement": "glycan array binding signal (z-score)", "setting": "[2]", "result": -1.44},
      {"measurement": "glycan array binding signal (z-score)", "setting": "Neu5Ac(a2-6)GalNAc", "result": 0.364}
    ]},
    {"substance": "SRLC (Mus musculus), Q8VIF6", "values": [
      {"measurement": "glycan array binding signal (z-score)", "setting": "[16]", "result": -0.188}
    ]},
    {"substance": "Regenerating Gene IV (Homo sapiens), Q9BYZ8", "values": [
      {"measurement": "glycan array binding signal (z-score)", "setting": "[3]", "result": -0.335},
      {"measurement": "glycan array binding signal (z-score)", "setting": "Neu5Ac(a2-6)Gal", "result": 0.693},
      {"measurement": "glycan array binding signal (z-score)", "setting": "[16]", "result": 0.532},
      {"measurement": "glycan array binding signal (z-score)", "setting": "[17]", "result": -0.332}
    ]}
  ]
}
